In PubChem BioAssay AID1159580 (chemical genetic matrix, 2015):
Out of some 5,500 compounds screened, about 2,000 (36%) were called active. Another 18% or so got no clear call; they are omitted. No stated cut-off is given here; in the data, active means normalized growth mostly below about 0.91 (no sharp cut-off); inconclusive means no clear call, values can overlap the other calls; inactive means mostly above about 0.92. This is one part of the list.

Assay: chemical genetic growth profiling, strain panel (AID 1159580);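 further: tested at 20 µM; growth read once vehicle control cultures reached saturation at 30 °C; 1 = growth at the plate median or of vehicle wells; lower values mean less growth of the strain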
Conditions: S. cerevisiae deletion strains, growth OD

Measured: normalized growth

CC(C)=CCC/C(C)=C/CC/C(C)=C/CSc1ccccc1C(=O)O
active: locus YCL061C, strain MRC1 (second series), hits give low values 0.938 | locus YGR229C, strain SMI1, hits give low values 0.742 | locus YOR083W, strain WHI5 (second series), hits give low values 0.855
inactive: locus YAL013W, strain DEP1, hits give low values 0.944 | locus YAL040C, strain CLN3, hits give low values 1.04 | locus YDR363W, strain ESC2, hits give low values 0.896 | locus YER002W, strain NOP16, hits give low values 0.958 | locus YGR078C, strain PAC10, hits give low values 0.928 | locus YNL175C, strain NOP13, hits give low values 0.956 | locus YNL197C, strain WHI3, hits give low values 0.965 | locus YNL224C, strain SQS1, hits give low values 0.974

CC(=O)OC/C=C(\C)CC/C=C(\C)CC/C=C(\C)CC/C=C(\C)CC/C=C(\C)CC/C=C(\C)CC/C=C(\C)CC/C=C(\C)CCC=C(C)C
inactive: locus YAL021C, strain ccr4, hits give low values 0.991 | locus YAL026C, strain drs2, hits give low values 0.973 | locus YAL030W, strain snc1, hits give low values 0.977 | locus YBL061C, strain skt5, hits give low values 0.981 | locus YBR009C, strain hhf1, hits give low values 0.98 | locus YBR023C, strain chs3, hits give low values 0.991 | locus YBR171W, strain sec66, hits give low values 0.98 | locus YBR231C, strain swc5, hits give low values 0.992 | locus YBR279W, strain paf1, hits give low values 0.987 | locus YCL011C, strain gbp2, hits give low values 0.959 | locus YCL016C, strain dcc1, hits give low values 0.981 | locus YCL061C, strain MRC1, hits give low values 0.997 | locus YCL069W, strain vba3, hits give low values 1 | locus YCR088W, strain abp1, hits give low values 0.995 | locus YDL005C, strain med2, hits give low values 0.976 | locus YDL040C, strain nat1, hits give low values 0.998 | locus YDR001C, strain nth1, hits give low values 0.966 | locus YDR069C, strain doa4, hits give low values 0.978 | locus YDR137W, strain rgp1, hits give low values 0.984 | locus YDR159W, strain sac3, hits give low values 1.02 | locus YDR195W, strain ref2 0.984 | locus YDR297W, strain sur2, hits give low values 0.993 | locus YDR334W, strain swr1, hits give low values 0.943 | locus YDR335W, strain msn5, hits give low values 0.982 | locus YDR392W, strain spt3, hits give low values 0.976 | locus YEL003W, strain gim4, hits give low values 0.98 | locus YEL037C, strain rad23, hits give low values 0.976 | locus YEL061C, strain CIN8 (second series), hits give low values 0.973 | locus YER015W, strain faa2, hits give low values 0.971 | locus YER016W, strain bim1, hits give low values 0.99 | locus YER111C, strain swi4, hits give low values 0.984 | locus YER155C, strain BEM2 (second series), hits give low values 1 | locus YFR010W, strain ubp6, hits give low values 0.967 | locus YGL167C, strain pmr1, hits give low values 0.981 | locus YGL173C, strain kem1, hits give low values 0.974 | locus YGL227W, strain vid30, hits give low values 0.987 | locus YGL240W, strain doc1, hits give low values 1.01 | locus YGL253W, strain hxk2, hits give low values 0.964 | locus YHR013C, strain ard1, hits give low values 0.969 | locus YHR027C, strain rpn1, hits give low values 0.974 | locus YHR030C, strain SLT2, hits give low values 1.04 | locus YHR079C, strain IRE1, hits give low values 1.04 | locus YHR142W, strain chs7, hits give low values 0.917 | locus YJL092W, strain hpr5, hits give low values 0.985 | locus YJL095W, strain BCK1 (second series), hits give low values 0.987 | locus YJL095W, strain BCK1, hits give low values 1.02 | locus YJL115W, strain asf1, hits give low values 0.951 | locus YJL129C, strain trk1, hits give low values 0.931 | locus YJL154C, strain vps35, hits give low values 0.971 | locus YJL164C, strain tpk1, hits give low values 0.976 | locus YJL166W, strain qcr8, hits give low values 0.99 | locus YJL187C, strain SWE1, hits give low values 0.986 | locus YJR066W, strain TOR1, hits give low values 1.01 | locus YKL160W, strain elf1, hits give low values 0.98 | locus YKR026C, strain gcn3, hits give low values 0.988 | locus YKR091W, strain srl3, hits give low values 0.984 | locus YLL001W, strain dnm1, hits give low values 0.968 | locus YLL026W, hits give low values 0.974 | locus YLL041C, strain sdh2, hits give low values 0.991 | locus YLR027C, strain aat2, hits give low values 0.997 | locus YLR113W, strain HOG1, hits give low values 0.991 | locus YLR221C, strain rsa3, hits give low values 0.942 | locus YLR258W, strain gsy2, hits give low values 0.997 | locus YLR262C, strain YPT6 (second series), hits give low values 0.996 | locus YLR320W, strain mms22, hits give low values 0.991 | locus YLR342W, strain FKS1, hits give low values 0.99 | locus YLR357W, strain rsc2, hits give low values 0.987 | locus YLR370C, strain arc18, hits give low values 0.994 | locus YLR384C, strain iki3, hits give low values 0.985 | locus YML120C, strain ndi1, hits give low values 0.977 | locus YMR058W, strain fet3, hits give low values 0.984 | locus YMR125W, strain sto1, hits give low values 0.939 | locus YMR129W, hits give low values 0.982 | locus YMR205C, strain PFK2, hits give low values 0.958 | locus YMR231W, strain pep5, hits give low values 0.989 | locus YNL071W, strain lat1, hits give low values 0.987 | locus YNL183C, strain NPR1, hits give low values 1.01 | locus YNL209W, strain ssb2, hits give low values 1 | locus YNL248C, strain rpa49, hits give low values 0.964 | locus YNL322C, strain KRE1 (second series), hits give low values 0.97 | locus YNR049C, strain mso1, hits give low values 0.975 | locus YOR001W, strain rrp6, hits give low values 1 | locus YOR070C, strain gyp1, hits give low values 0.984 | locus YOR080W, strain dia2, hits give low values 0.978 | locus YOR083W, strain WHI5, hits give low values 0.97 | locus YOR106W, strain vam3, hits give low values 0.909 | locus YOR231W, strain MKK1, hits give low values 1.02 | locus YOR265W, strain rbl2, hits give low values 0.996 | locus YOR270C, strain vph1, hits give low values 0.879 | locus YOR290C, strain snf2, hits give low values 0.941 | locus YPL051W, strain arl3, hits give low values 1 | locus YPL078C, strain atp4, hits give low values 0.977 | locus YPL106C, strain sse1, hits give low values 0.997 | locus YPL240C, strain hsp82, hits give low values 0.968 | locus YPL256C, strain CLN2, hits give low values 1.02
